Measurements: PubChem BioAssay AID1159580 (chemical genetic matrix, 2015)
“And” between values parts separate entries of the source, which are not always exact repeats. Equal entries are not always repeated. In all, about 5,500 compounds went through this assay and about 2,000 (36%) were called active. Roughly 18% stayed inconclusive and do not appear here. This is one part of the list. Unmarked numbers belong to inactive results. No stated cut-off is given here; in the data, active means normalized growth mostly below about 0.91 (no sharp cut-off); inconclusive means no clear call, values can overlap the other calls; inactive means mostly above about 0.92.

Assay: chemical genetic growth profiling, strain panel (AID 1159580);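 further: tested at 20 µM; growth read once vehicle control cultures reached saturation at 30 °C; 1 = growth at the plate median or of vehicle wells; lower values mean less growth of the strain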
Conditions: S. cerevisiae deletion strains, growth OD

CCC(C)C(=O)O[C@@H]1C[C@@]2(C)[C@H](c3ccoc3)OC(=O)CC23OC2(C)O[C@]14[C@]1(C)[C@@H](CC(=O)OC)C5(C)CC1(O)[C@](O)(C5OC(=O)C1(C)OC1C)[C@@H](OC(C)=O)[C@]34O2 (some centres undefined)
normalized growth (locus YAL013W, strain DEP1, hits give low values): 1.02 | normalized growth (locus YAL021C, strain ccr4, hits give low values): 0.996 | normalized growth (locus YAL026C, strain drs2, hits give low values): 0.988 | normalized growth (locus YAL030W, strain snc1, hits give low values): 0.991 | normalized growth (locus YBL061C, strain skt5, hits give low values): 1 | normalized growth (locus YBR009C, strain hhf1, hits give low values): 1.01 | normalized growth (locus YBR021W, strain FUR4, hits give low values): 1.03 | normalized growth (locus YBR023C, strain chs3, hits give low values): 1.01 | normalized growth (locus YBR171W, strain sec66, hits give low values): 0.978 | normalized growth (locus YBR229C, strain ROT2, hits give low values): 1.01 | normalized growth (locus YBR231C, strain swc5, hits give low values): 0.995 | normalized growth (locus YBR279W, strain paf1, hits give low values): 1 | normalized growth (locus YCL011C, strain gbp2, hits give low values): 0.983 | normalized growth (locus YCL016C, strain dcc1, hits give low values): 1.01 | normalized growth (locus YCL029C, strain bik1, hits give low values): 1.02 | normalized growth (locus YCL061C, strain MRC1, hits give low values): 1.01 | normalized growth (locus YCL069W, strain vba3, hits give low values): 0.98 | normalized growth (locus YCR088W, strain abp1, hits give low values): 0.995 | normalized growth (locus YDL005C, strain med2, hits give low values): 0.978 | normalized growth (locus YDL035C, strain GPR1, hits give low values): 0.963 | normalized growth (locus YDL040C, strain nat1, hits give low values): 0.982 | normalized growth (locus YDL074C, strain BRE1, hits give low values): 0.994 | normalized growth (locus YDL101C, strain DUN1, hits give low values): 1.02 | normalized growth (locus YDL185W, strain tfp1, hits give low values): 1.02 | normalized growth (locus YDL192W, strain arf1, hits give low values): 0.995 | normalized growth (locus YDR001C, strain nth1, hits give low values): 0.997 | normalized growth (locus YDR069C, strain doa4, hits give low values): 1.01 | normalized growth (locus YDR101C, strain arx1, hits give low values): 1.02 | normalized growth (locus YDR137W, strain rgp1, hits give low values): 0.726 (active) | normalized growth (locus YDR159W, strain sac3, hits give low values): 1.02 | normalized growth (locus YDR162C, strain NBP2, hits give low values): 0.979 | normalized growth (locus YDR195W, strain ref2): 0.969 | normalized growth (locus YDR297W, strain sur2, hits give low values): 0.995 | normalized growth (locus YDR318W, strain mcm21, hits give low values): 1.02 | normalized growth (locus YDR334W, strain swr1, hits give low values): 0.983 | normalized growth (locus YDR335W, strain msn5, hits give low values): 0.992 | normalized growth (locus YDR388W, hits give low values): 1.02 | normalized growth (locus YDR392W, strain spt3, hits give low values): 0.918 | normalized growth (locus YDR502C, strain sam2, hits give low values): 1.03 | normalized growth (locus YEL003W, strain gim4, hits give low values): 0.993 | normalized growth (locus YEL037C, strain rad23, hits give low values): 0.995 | normalized growth (locus YEL061C, strain CIN8 (second series), hits give low values): 0.988 | normalized growth (locus YEL061C, strain CIN8, hits give low values): 1 | normalized growth (locus YER015W, strain faa2, hits give low values): 1 | normalized growth (locus YER016W, strain bim1, hits give low values): 0.995 | normalized growth (locus YER110C, hits give low values): 1.02 | normalized growth (locus YER111C, strain swi4, hits give low values): 0.976 | normalized growth (locus YER155C, strain BEM2 (second series), hits give low values): 1 | normalized growth (locus YER155C, strain BEM2, hits give low values): 1.01 | normalized growth (locus YER167W, strain BCK2, hits give low values): 1 | normalized growth (locus YFR010W, strain ubp6, hits give low values): 0.985 | normalized growth (locus YGL078C, strain dbp3, hits give low values): 1.05 | normalized growth (locus YGL086W, strain mad1, hits give low values): 1.01 | normalized growth (locus YGL167C, strain pmr1, hits give low values): 0.995 | normalized growth (locus YGL173C, strain kem1, hits give low values): 0.993 | normalized growth (locus YGL227W, strain vid30, hits give low values): 0.994 | normalized growth (locus YGL240W, strain doc1, hits give low values): 0.977 | normalized growth (locus YGL248W, strain PDE1, hits give low values): 1.01 | normalized growth (locus YGL253W, strain hxk2, hits give low values): 0.952 | normalized growth (locus YGR078C, strain PAC10, hits give low values): 1.02 | normalized growth (locus YGR135W, strain pre9, hits give low values): 1.04 | normalized growth (locus YGR229C, strain SMI1, hits give low values): 1.03 | normalized growth (locus YGR252W, strain gcn5, hits give low values): 1.04 | normalized growth (locus YHR013C, strain ard1, hits give low values): 0.984 | normalized growth (locus YHR027C, strain rpn1, hits give low values): 0.996 | normalized growth (locus YHR030C, strain SLT2, hits give low values): 1.02 and 0.954 | normalized growth (locus YHR079C, strain IRE1 (second series), hits give low values): 1.02 | normalized growth (locus YHR079C, strain IRE1, hits give low values): 0.962 | normalized growth (locus YHR094C, strain hxt1, hits give low values): 1.02 | normalized growth (locus YHR129C, strain ARP1, hits give low values): 1 | normalized growth (locus YHR142W, strain chs7, hits give low values): 0.984 | normalized growth (locus YHR200W, strain rpn10, hits give low values): 1.02 | normalized growth (locus YIL066C, strain RNR3, hits give low values): 0.999 | normalized growth (locus YIL073C, strain SPO22, hits give low values): 1.04 | normalized growth (locus YIL125W, strain kgd1, hits give low values): 1.02 | normalized growth (locus YIR030C, strain dcg1, hits give low values): 1.02 | normalized growth (locus YJL092W, strain hpr5, hits give low values): 0.986 | normalized growth (locus YJL095W, strain BCK1 (second series), hits give low values): 1 | normalized growth (locus YJL095W, strain BCK1, hits give low values): 1.01 and 0.948 | normalized growth (locus YJL115W, strain asf1, hits give low values): 1 | normalized growth (locus YJL129C, strain trk1, hits give low values): 0.983 | normalized growth (locus YJL134W, strain LCB3, hits give low values): 1.01 | normalized growth (locus YJL154C, strain vps35, hits give low values): 0.993 | normalized growth (locus YJL164C, strain tpk1, hits give low values): 1.01 | normalized growth (locus YJL166W, strain qcr8, hits give low values): 0.987 | normalized growth (locus YJL168C, strain set2, hits give low values): 1.02 | normalized growth (locus YJL187C, strain SWE1 (second series), hits give low values): 1.02 | normalized growth (locus YJL187C, strain SWE1, hits give low values): 1 | normalized growth (locus YJR066W, strain TOR1, hits give low values): 0.912 | normalized growth (locus YJR075W, strain HOC1, hits give low values): 1.02 | normalized growth (locus YKL009W, strain mrt4, hits give low values): 0.989 | normalized growth (locus YKL068W, hits give low values): 1 | normalized growth (locus YKL085W, strain MDH1 (second series), hits give low values): 1 | normalized growth (locus YKL085W, strain MDH1, hits give low values): 1 | normalized growth (locus YKL160W, strain elf1, hits give low values): 1.02 | normalized growth (locus YKR001C, strain vps1, hits give low values): 1.01 | normalized growth (locus YKR026C, strain gcn3, hits give low values): 1 | normalized growth (locus YKR091W, strain srl3, hits give low values): 0.996 | normalized growth (locus YLL001W, strain dnm1, hits give low values): 1.01 | normalized growth (locus YLL026W, hits give low values): 1 | normalized growth (locus YLL041C, strain sdh2, hits give low values): 0.987 | normalized growth (locus YLR027C, strain aat2, hits give low values): 1.01 | normalized growth (locus YLR039C, strain RIC1, hits give low values): 0.683 | normalized growth (locus YLR058C, strain SHM2, hits give low values): 1 | normalized growth (locus YLR102C, strain apc9, hits give low values): 1.03 | normalized growth (locus YLR113W, strain HOG1, hits give low values): 1 | normalized growth (locus YLR221C, strain rsa3, hits give low values): 0.978 | normalized growth (locus YLR258W, strain gsy2, hits give low values): 0.988 | normalized growth (locus YLR262C, strain YPT6 (second series), hits give low values): 0.711 (active) | normalized growth (locus YLR262C, strain YPT6, hits give low values): 0.602 (active) | normalized growth (locus YLR268W, strain sec22, hits give low values): 0.995 | normalized growth (locus YLR320W, strain mms22, hits give low values): 0.979 | normalized growth (locus YLR330W, strain CHS5, hits give low values): 1.02 | normalized growth (locus YLR342W, strain FKS1 (second series), hits give low values): 0.981 | normalized growth (locus YLR342W, strain FKS1, hits give low values): 0.977 | normalized growth (locus YLR357W, strain rsc2, hits give low values): 1.01 | normalized growth (locus YLR370C, strain arc18, hits give low values): 0.971 | normalized growth (locus YLR371W, strain rom2, hits give low values): 1.01 | normalized growth (locus YLR384C, strain iki3, hits give low values): 1.01 | normalized growth (locus YLR418C, strain cdc73, hits give low values): 1.01 | normalized growth (locus YML016C, strain PPZ1, hits give low values): 1 | normalized growth (locus YML032C, strain rad52, hits give low values): 1.01 | normalized growth (locus YML120C, strain ndi1, hits give low values): 0.992 | normalized growth (locus YML124C, strain tub3, hits give low values): 1.01 | normalized growth (locus YMR058W, strain fet3, hits give low values): 1.01 | normalized growth (locus YMR078C, strain ctf18, hits give low values): 1.02 | normalized growth (locus YMR125W, strain sto1, hits give low values): 0.991 | normalized growth (locus YMR129W, hits give low values): 0.999 | normalized growth (locus YMR205C, strain PFK2, hits give low values): 1.01 | normalized growth (locus YMR223W, strain ubp8, hits give low values): 1.02 | normalized growth (locus YMR231W, strain pep5, hits give low values): 0.945 | normalized growth (locus YMR307W, strain GAS1, hits give low values): 0.925 | normalized growth (locus YNL067W, strain RPL9B, hits give low values): 1.03 | normalized growth (locus YNL071W, strain lat1, hits give low values): 0.994 | normalized growth (locus YNL183C, strain NPR1, hits give low values): 0.928 | normalized growth (locus YNL209W, strain ssb2, hits give low values): 0.995 | normalized growth (locus YNL233W, strain BNI4, hits give low values): 1.03 | normalized growth (locus YNL248C, strain rpa49, hits give low values): 0.975 | normalized growth (locus YNL250W, strain rad50, hits give low values): 1.05 | normalized growth (locus YNL271C, strain bni1, hits give low values): 1.02 | normalized growth (locus YNL298W, strain CLA4, hits give low values): 1.02 | normalized growth (locus YNL307C, strain MCK1, hits give low values): 1.03 | normalized growth (locus YNL322C, strain KRE1 (second series), hits give low values): 0.984 | normalized growth (locus YNL322C, strain KRE1, hits give low values): 1.02 | normalized growth (locus YNR049C, strain mso1, hits give low values): 0.999 | normalized growth (locus YNR052C, strain pop2, hits give low values): 1.03 | normalized growth (locus YOL012C, strain htz1): 0.597 | normalized growth (locus YOL147C, strain pex11, hits give low values): 1.02 | normalized growth (locus YOR001W, strain rrp6, hits give low values): 0.941 | normalized growth (locus YOR061W, strain CKA2, hits give low values): 1 | normalized growth (locus YOR069W, strain VPS5, hits give low values): 1.01 | normalized growth (locus YOR070C, strain gyp1, hits give low values): 0.994 | normalized growth (locus YOR080W, strain dia2, hits give low values): 0.985 | normalized growth (locus YOR083W, strain WHI5, hits give low values): 1.03 | normalized growth (locus YOR106W, strain vam3, hits give low values): 1.02 | normalized growth (locus YOR136W, strain idh2, hits give low values): 0.999 | normalized growth (locus YOR144C, strain elg1, hits give low values): 1.02 | normalized growth (locus YOR184W, strain ser1, hits give low values): 0.996 | normalized growth (locus YOR231W, strain MKK1, hits give low values): 0.978 | normalized growth (locus YOR265W, strain rbl2, hits give low values): 0.994 | normalized growth (locus YOR270C, strain vph1, hits give low values): 0.779 | normalized growth (locus YOR290C, strain snf2, hits give low values): 1 | normalized growth (locus YOR316C, strain cot1, hits give low values): 1.02 | normalized growth (locus YPL051W, strain arl3, hits give low values): 1.01 | normalized growth (locus YPL078C, strain atp4, hits give low values): 1.01 | normalized growth (locus YPL106C, strain sse1, hits give low values): 1.02 | normalized growth (locus YPL240C, strain hsp82, hits give low values): 0.989 | normalized growth (locus YPL241C, strain CIN2, hits give low values): 1.01 | normalized growth (locus YPL256C, strain CLN2, hits give low values): 0.965 | normalized growth (locus YPR119W, strain clb2, hits give low values): 1.01 | normalized growth (locus YPR141C, strain kar3, hits give low values): 1.03 | normalized growth (locus YPR163C, strain tif3, hits give low values): 1.02 | normalized growth (locus YPR167C, strain met16, hits give low values): 1.02 | normalized growth (strain wtn01, hits give low values): 1
